From PubChem
Rows were chosen to be rich in hits. Some 6% of all compounds tested hit in one or more screens of this group.
D1 antag – Antagonist of Human D 1 Dopamine Receptor: qHTS; D(1A) dopamine receptor (Homo sapiens), P21728; HEK293 TREx D1 cells, calcium flux, dopamine EC80; stronger effect = lower value; activity change, negative = inhibition, % at 10 µM; hit rate 3.2% among 360,000; AID 504652, 2011; in the data active means activity change below about -30%
Target sequence (P21728 whole entry, looked up): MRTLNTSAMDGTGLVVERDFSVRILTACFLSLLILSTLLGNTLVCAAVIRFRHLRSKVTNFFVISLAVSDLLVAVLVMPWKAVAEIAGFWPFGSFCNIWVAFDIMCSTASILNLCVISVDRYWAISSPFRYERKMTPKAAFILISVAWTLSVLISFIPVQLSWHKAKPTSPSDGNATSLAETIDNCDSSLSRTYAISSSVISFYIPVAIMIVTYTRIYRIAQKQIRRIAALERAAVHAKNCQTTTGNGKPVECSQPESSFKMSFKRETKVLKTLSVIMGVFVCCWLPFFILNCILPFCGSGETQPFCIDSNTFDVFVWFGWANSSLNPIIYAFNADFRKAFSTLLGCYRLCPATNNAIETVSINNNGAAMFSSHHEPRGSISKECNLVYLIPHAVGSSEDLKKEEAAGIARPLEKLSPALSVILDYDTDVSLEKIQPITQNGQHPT
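Tetracycline-induced HEK293 T-REx cells with force-coupled D1 receptor were loaded with a no-wash calcium dye. Compound was added after a 10 s baseline and read kinetically for 180 s; EC80 dopamine was then added and calcium flux followed another 180 s.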
D1 PAM – Potentiators of Human D1 Dopamine Receptor: qHTS; HEK293 TREx D1 cells, calcium flux, dopamine EC20 potentiation; hit rate 0.036% among 360,000; D(1A) dopamine receptor (Homo sapiens), P21728; potentiation, % at 10 µM; in the data active means potentiation above about 30%
DRD3 agonist – qHTS of D3 Dopamine Receptor Agonist: qHTS; D(3) dopamine receptor (Homo sapiens), P35462; D3R DiscoveRx beta-arrestin cells, luminescence, 90 min; max activation, %; hit rate 0.58% among 410,000; AID 652048, 2013; in the data active means max activation above about 30%
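Agonist mode: compounds and dopamine controls were applied to plated cells for 90 min at 37 degrees C after an overnight attachment at 1500 cells/well. Luminescent read-out followed 30 - 60 minutes at room temperature with DiscoveRx detection reagent.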
D1 ag – Allosteric Agonists of the Human D1 Dopamine Receptor: qHTS. AID 504660, 2011. HEK293 T-REx D1 cells, calcium flux, agonist mode. hit rate 1% among 360,000. activation, % at 2 µM. D(1A) dopamine receptor (Homo sapiens), P21728; in the data active means activation above about 30%
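Tetracycline-induced HEK293 TREx D1 cells, force-coupled to calcium signalling, were dye-loaded with a no-wash calcium kit. Compound was pin-added after a 10 s baseline. Fluorescence was read kinetically at 1 cycle/s for 180 s, with calcium rises flagged as agonism.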
DRD3 antagonist – qHTS of D3 Dopamine Receptor Antagonist: qHTS. D(3) dopamine receptor (Homo sapiens), P35462. D3R cells, DiscoveRx beta-arrestin luminescence, antagonist mode; stronger effect = lower value. max response, negative = inhibition, %. hit rate 2.5% among 360,000. AID 652054, 2013; in the data active means max response below about -50%; inconclusive means no clear call, values can overlap the other calls
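Cells plated overnight at 1500 cells/well, then exposed to library compounds with dopamine controls for 90 minutes at 37 degrees C. DiscoveRx reagent added for 30–60 minutes at room temperature; luminescence read, quantitative HTS format.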
A number is an active result; n = inactive; u = inconclusive; x = no result shown.

SMILES | D1 antag | D1 PAM | DRD3 agonist | D1 ag | DRD3 antagonist
COc1cc(CCN)cc(OC)c1OC | x | x | n | x | x
CN(CCc1ccccc1)Cc1c[nH]c2ccccc12 | -66 | n | n | n | n
CCCCC[C@@H](O)C1C(=O)OC(C)[C@H](O)/C=C/C=C/C=C/C=C/C=C(\C)C(O)C(O)C(O)C[C@H](O)C[C@H](O)C[C@H](O)C[C@H](O)C[C@@H]1O (stereo partly specified) | x | x | n | x | x
COc1ccccc1CN1CCCC(C(=O)c2ccccc2SC)C1 (stereo unspecified) | n | n | n | n | u
O=C([O-])c1ccc(-[n+]2c(-c3ccccc3)cc(-c3ccccc3)cc2-c2ccccc2)cc1 | n | n | 55 | n | n
N#CC(C#N)=NNc1ccc(-n2ccc(C(F)(F)F)n2)cc1 | -36 | n | n | 33 | n
O=C1C(=O)c2cccc3cccc1c23 | n | n | n | n | -58.7
COCCCNC(=O)Cn1cc(/C=C2\C(=O)NC(=O)N(c3ccccc3F)C2=O)c2ccccc21 | n | n | n | 32 | n
CCN(CC)CCSc1nc2ccccc2c(=O)n1-c1ccc(Cl)cc1 | n | n | n | n | x
O=C1CC(c2ccc(Br)cc2)c2c(c3ccccc3oc2=O)O1 (stereo unspecified) | n | n | 51 | n | x
c1cc2ccc3cccc4ccc(c1)c2c34 | x | x | n | x | x
CCOC(=O)/C=C(C)/C=C/C[C@@H](C)CCCC(C)C | x | x | n | x | x
O=[N+]([O-])/N=C1\NCCN1Cc1ccc(Cl)nc1 | x | x | n | x | x
COC(=O)C1=C(c2ccc(F)cc2OCc2ccccc2)C[C@@H]2CC[C@H]1N2C(=O)NCCc1ccc(F)cc1 | -32 | n | n | n | n
CC1OC(C[N+](C)(C)C)CC1O (stereo unspecified) | n | n | n | n | n
CCCCc1ccc(NC(=O)c2cccn(Cc3ccc(Cl)cc3)c2=O)cc1 | n | n | n | n | x
CCN(CC)C(=O)/C(Cl)=C(\C)OP(=O)(OC)OC | x | x | n | x | x
CCOC(=O)C1=C(N)OC2=C(C(=O)CC(C)(C)C2)C12C(=O)Nc1ccccc12 (stereo unspecified) | -37 | n | n | n | n
CCC1(CC)C(=O)N(C)C(=O)NC1=NC | -35 | n | n | n | n
S=C=S | x | x | n | x | x
O=C(c1ccccc1)C(CN1CCCC1)c1ccccc1 (stereo unspecified) | n | n | n | n | -56.3
COC(=O)C(O)(c1ccc(NC(=O)NC2CCCCC2)cc1)C(F)(F)F (stereo unspecified) | n | n | n | n | n
COc1cccc(CN2CCN(Cc3cccc(F)c3)CC2)c1 | n | n | n | n | n
S=C=Nc1cccc(C2(N3CCCCC3)CCCCC2)c1 | -91 | n | 84 | n | n
COc1cccc(CNCCc2ccc(F)cc2)c1 | n | n | n | n | n
SMILES | D1 antag | D1 PAM | DRD3 agonist | D1 ag | DRD3 antagonist
CN1CCN(Cc2nc3ccccc3c(=O)[nH]2)CC1 | n | n | n | n | n
Cc1cc(C)n(-c2ccc(NN=C(C#N)C#N)cc2)n1 | -31 | n | n | 41 | n
Cc1ccccc1-n1nc(C)c2c1NC(=O)CSC2c1ccc(N(C)C)cc1 (stereo unspecified) | n | n | n | n | x
O=C(Nc1ccc2c(c1)OCCO2)c1cccn(Cc2cccc(F)c2)c1=O | x | n | n | n | x
c1ccc(CN2CCN(Cc3ccc4c(c3)OCCO4)CC2)cc1 | n | n | n | n | -76
CCOc1ccc2nc(NC(=O)c3cccn(Cc4ccc(Cl)cc4)c3=O)sc2c1 | n | n | n | n | x
O=C(c1ccc2c(c1)OCO2)C1CCCN(Cc2c(F)cccc2Cl)C1 (stereo unspecified) | n | n | n | n | u
Cn1c(=O)n(C)c2cc(CNCCc3ccccc3F)ccc21 | n | n | n | n | x
Cn1c(CCCC(=O)O)nc2cc(N(CCCl)CCCl)ccc21 | x | x | n | x | x
COC(=O)C1=C(c2cccc(OCc3ccccc3)c2)C[C@@H]2CC[C@H]1N2C(=O)NCc1ccc(OC)c(OC)c1 | x | n | n | n | n
Cc1ccsc1C(=O)C1CCCN(Cc2cccc(-n3cccn3)c2)C1 (stereo unspecified) | n | n | n | n | -80
COc1cccc(N2CCN(Cc3cccc(Cl)c3)CC2)c1 | n | n | n | n | -74
CCc1cc2c(s1)-n1c(C)nnc1CN=C2c1ccccc1Cl | x | x | n | x | x
C[C@H]1OC[C@@H](C[N+](C)(C)C)O1 | n | n | n | 47 | n
COc1ccc(CC(C)NCCC(c2ccccc2)c2ccccc2)cc1 (stereo unspecified) | n | n | n | 43 | u
COC(=O)C1=C(c2cccc(OCc3ccccc3)c2)C[C@@H]2CC[C@H]1N2C(=O)NCc1ccc(Cl)cc1 | n | n | n | n | -51.8
Cc1ccc(CN2C3CCCC2CC(NC(=O)Nc2cccc(F)c2)C3)cc1 (stereo unspecified) | -42 | n | n | 30 | -99
CN(C)CCc1c[nH]c2cccc(O)c12 | x | x | n | x | x
CC[C@]1(O)CC[C@H]2[C@@H]3CCC4=CCCC[C@@H]4[C@H]3CC[C@@]21C | x | x | n | x | x
CCN1/C(=C/C=C/C2=[N+](CC)c3ccccc3C2(C)C)C(C)(C)c2ccccc21 | x | x | n | x | -71.6
CC(Cc1ccccc1Sc1ccccc1)N(C)C (stereo unspecified) | -68.0 | n | n | n | -64.5
CC(C)CCC(=O)O[C@H]1CC[C@H]2[C@@H]3CCC4=CC(=O)CC[C@]4(C)[C@H]3CC[C@]12C | x | x | n | x | x
CN1CC(C(=O)c2cccs2)C(c2ccc(Cl)cc2)C1 (stereo unspecified) | n | n | n | n | -75
CN1CCN(Cc2ccccc2Sc2ccccc2)CC1 | n | n | n | 52.7 | -51.5
COC(=O)C1=C(c2cccc(OCc3ccccc3)c2)C[C@@H]2CC[C@H]1N2C(=O)NCc1ccccc1OC | n | n | n | n | -51.6
CCOC(=O)C(NC(=O)C(Cc1ccc(N(CCCl)CCCl)cc1)NC(C)=O)C(C)C (stereo unspecified) | n | n | n | n | n
COc1cccc(C(=O)C2CCCN(Cc3ccccn3)C2)c1 (stereo unspecified) | n | n | n | n | n
